Structures can show the parent of a compound that is named as a salt.
Tested on: HL-1
Experiment: relative cell viability (CellTiter-Glo) vs DMSO control (% of DMSO control); higher = more viable cells
How it was run: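 Cell viability was determined from CellTiter-Glo luminescence, expressed relative to vehicle-treated control cells. The cells were HL-1 mouse atrial cardiomyocytes, plated at 1000 cells per well in 384-well plates with compounds at 40, 200, 1000 or 5000 nM in 0.01% DMSO. One day after plating, they underwent 48 h of hypoxia (1% O2) in a hypoxic workstation followed by 24 h of reoxygenation in a normal incubator, or were kept in normoxia for an equal time.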

[1] = oxygen condition: hypoxia 48 h (1% O2) + reoxygenation 24 h, 40 nM
[2] = oxygen condition: hypoxia 48 h (1% O2) + reoxygenation 24 h, 200 nM
[3] = oxygen condition: hypoxia 48 h (1% O2) + reoxygenation 24 h, 1000 nM
[4] = oxygen condition: hypoxia 48 h (1% O2) + reoxygenation 24 h, 5000 nM
[5] = oxygen condition: normoxia 72 h, 40 nM
[6] = oxygen condition: normoxia 72 h, 200 nM
[7] = oxygen condition: normoxia 72 h, 1000 nM
[8] = oxygen condition: normoxia 72 h, 5000 nM

| SMILES | relative cell viability [1] | relative cell viability [2] | relative cell viability [3] | relative cell viability [4] | relative cell viability [5] | relative cell viability [6] | relative cell viability [7] | relative cell viability [8] |
| --- | --- | --- | --- | --- | --- | --- | --- | --- |
| COCCc1ccc(OCC(O)CNC(C)C)cc1 (centres undefined) [Metoprolol tartrate] | 101 | 98 | 105 | 111 | 77.9 | 103 | 103 | 111 |
| NCCCC[C@H](N[C@@H](CCc1ccccc1)C(=O)O)C(=O)N1CCC[C@H]1C(=O)O [Lisinopril] | 111 | 94.9 | 100 | 107 | 101 | 94.7 | 107 | 108 |
| CN(N=O)C(=O)N[C@@H](C=O)[C@@H](O)[C@H](O)[C@H](O)CO [Streptozotocin] | 103 | 103 | 99.8 | 109 | 99.9 | 109 | 104 | 102 |
| NCCc1c[nH]cn1 [Histamine Phosphate] | 99.7 | 101 | 96.7 | 108 | 98.8 | 101 | 97.7 | 109 |
| O=c1cc[nH]c(=S)[nH]1 [2-Thiouracil] | 99.6 | 105 | 104 | 104 | 102 | 103 | 100 | 114 |
| Oc1ccc(OC2CCCCO2)cc1 (centres undefined) [Deoxyarbutin] | 103 | 104 | 107 | 113 | 103 | 102 | 113 | 109 |
| O=C(c1ccc(OCCN2CCCCC2)cc1)c1c(-c2ccc(O)cc2)sc2cc(O)ccc12 [Evista] | 111 | 107 | 106 | 54 | 112 | 107 | 109 | 68.7 |
| CC/C(=C(\c1ccccc1)c1ccc(OCCN(C)C)cc1)c1ccccc1 [Tamoxifen Citrate] | 103 | 99.9 | 98.6 | 108 | 95.9 | 107 | 105 | 103 |
| CCOc1nc2cccc(C(=O)O)c2n1Cc1ccc(-c2ccccc2-c2nnn[nH]2)cc1 [Candesartan] | 110 | 105 | 110 | 109 | 107 | 109 | 108 | 110 |
| CCCC(=O)Nc1ccc(OCC(O)CNC(C)C)c(C(C)=O)c1 (centres undefined) [Acebutolol HCl] | 102 | 108 | 107 | 114 | 104 | 107 | 106 | 116 |
| Cc1ccc(S(=O)(=O)NC(=O)NN2CC3CCCC3C2)cc1 (centres undefined) [Gliclazide] | 104 | 110 | 111 | 104 | 112 | 113 | 118 | 112 |
| COc1ccc(CC2c3cc(OC)c(OC)cc3CC[N+]2(C)CCC(=O)OCCCCCOC(=O)CC[N+]2(C)CCc3cc(OC)c(OC)cc3C2Cc2ccc(OC)c(OC)c2)cc1OC (centres undefined) [Atracurium besylate] | 104 | 96.7 | 91.2 | 23.1 | 101 | 93.3 | 95.7 | 18.9 |
| COCCOC(=O)C1=C(C)NC(C)=C(C(=O)OC/C=C/c2ccccc2)C1c1cccc([N+](=O)[O-])c1 (centres undefined) [Cilnidipine] | 101 | 105 | 110 | 109 | 107 | 109 | 103 | 110 |
| CC1=CC(=O)c2ccccc2C1=O [Menadione] | 100 | 98.2 | 102 | 109 | 101 | 104 | 101 | 106 |
| CC#CCn1c(N2CCC[C@@H](N)C2)nc2c1c(=O)n(Cc1nc(C)c3ccccc3n1)c(=O)n2C [Linagliptin] | 96.7 | 103 | 104 | 105 | 106 | 105 | 107 | 106 |
| O=c1oc2cc(O)ccc2s1 [Tioxolone] | 106 | 104 | 108 | 110 | 107 | 109 | 113 | 106 |
| Nc1nc(Cl)nc2c1ncn2[C@H]1C[C@H](O)[C@@H](CO)O1 [Cladribine] | 76.2 | 30.7 | 6.18 | 4.06 | 55.5 | 21.9 | 5.2 | 4.23 |
| CCCC(=O)O[C@]1(C(=O)COC(C)=O)CC[C@H]2[C@@H]3C[C@H](F)C4=CC(=O)C=C[C@]4(C)[C@@]3(F)[C@@H](O)C[C@@]21C [Difluprednate] | 83.3 | 93.3 | 92.2 | 102 | 90.8 | 89 | 94.4 | 102 |
| COc1cc2c(cc1O)CC[C@@H]1[C@@H]2CC[C@]2(C)[C@@H](O)CC[C@@H]12 [2-Methoxyestradiol] | 106 | 104 | 102 | 112 | 102 | 105 | 102 | 109 |
| CC(=O)Nc1ccccc1 [Acetanilide] | 96.5 | 98.9 | 100 | 111 | 101 | 94.9 | 98 | 105 |
| C=C1CC[C@H](O)C/C1=C/C=C1\CCC[C@]2(C)[C@@H]([C@H](C)/C=C/[C@H](C)C(C)C)CC[C@@H]12 [Vitamin D2] | 102 | 99.8 | 111 | 112 | 107 | 105 | 109 | 110 |
| O=S(=O)(O)Oc1ccc(C(c2ccc(OS(=O)(=O)O)cc2)c2ccccn2)cc1 [Sodium Picosulfate] | 107 | 109 | 108 | 116 | 110 | 111 | 112 | 116 |

| SMILES | relative cell viability [1] | relative cell viability [2] | relative cell viability [3] | relative cell viability [4] | relative cell viability [5] | relative cell viability [6] | relative cell viability [7] | relative cell viability [8] |
| --- | --- | --- | --- | --- | --- | --- | --- | --- |
| C=C[C@]1(C)C[C@@H](OC(=O)CS[C@@H]2C[C@H]3CC[C@@H](C2)N3C)[C@]2(C)[C@H](C)CC[C@]3(CCC(=O)[C@H]32)[C@@H](C)[C@@H]1O [Retapamulin] | 104 | 104 | 105 | 108 | 98.3 | 97.1 | 89.2 | 81.7 |
| CC(CN(C)C)CN1c2ccccc2CCc2ccccc21 (centres undefined) [Trimipramine Maleate] | 103 | 105 | 111 | 111 | 99.2 | 101 | 102 | 94.2 |
| CCCCOc1cc(C(=O)OCCN(CC)CC)ccc1N [Oxybuprocaine HCl] | 106 | 106 | 108 | 108 | 103 | 102 | 113 | 112 |
| CN1CCN(CCCN2c3ccccc3Sc3ccc(C(F)(F)F)cc32)CC1 [Trifluoperazine 2HCl] | 102 | 103 | 105 | 114 | 107 | 106 | 103 | 112 |
| CC(=O)OCC(=O)[C@@]12N=C(C)O[C@@H]1C[C@H]1[C@@H]3CCC4=CC(=O)C=C[C@]4(C)[C@H]3[C@@H](O)C[C@@]12C [Deflazacort] | 90.6 | 90.3 | 97.1 | 77.3 | 89.6 | 92.4 | 95.6 | 99.2 |
| Nc1[nH]cnc2ncnc1-2 [Adenine hydrochloride] | 108 | 105 | 104 | 110 | 100 | 96.4 | 103 | 107 |
| CCN(CC)C(=S)SSC(=S)N(CC)CC [Disulfiram] | 12.3 | 8.25 | 4.82 | 4.57 | 19.2 | 11.5 | 6.89 | 3.79 |
| CCN(CC)C(=O)/C(C#N)=C/c1cc(O)c(O)c([N+](=O)[O-])c1 [Entacapone] | 101 | 105 | 103 | 108 | 100 | 111 | 103 | 114 |
| OC(CCN1CCCC1)(c1ccccc1)C1CCCCC1 (centres undefined) [Procyclidine HCl] | 93.1 | 89.9 | 85.4 | 29.9 | 101 | 97.7 | 82.5 | 30.6 |
| CCN[C@H]1C[C@H](C)S(=O)(=O)c2sc(S(N)(=O)=O)cc21 [Dorzolamide HCL] | 111 | 105 | 104 | 111 | 117 | 106 | 107 | 121 |
| O=C(O)c1ccc(-n2nc(-c3ccccc3O)nc2-c2ccccc2O)cc1 [Deferasirox] | 93.2 | 100 | 99.7 | 88.1 | 97 | 104 | 94.3 | 42.9 |
| OC[C@@H](O)[C@@H](O)[C@H](O)[C@@H](O)CO [Sorbitol] | 93 | 101 | 98 | 101 | 100 | 106 | 97.9 | 97.5 |
| O=C(CCCN1CCC(O)(c2ccc(Cl)cc2)CC1)c1ccc(F)cc1 [Haloperidol] | 101 | 99.4 | 102 | 101 | 92.8 | 98 | 100 | 98.5 |
| N=C(N)NC(=N)N1CCOCC1 [Moroxydine] | 101 | 98.5 | 103 | 108 | 96.3 | 101 | 105 | 114 |
| CC[C@@H](CO)NCCN[C@@H](CC)CO [Ethambutol HCl] | 100 | 93.4 | 102 | 112 | 90.2 | 91.3 | 102 | 3.47 |
| CC(=O)OCC[N+](C)(C)C [Acetylcholine chloride] | 93.2 | 99.1 | 101 | 106 | 91.7 | 101 | 104 | 106 |
| COc1ccc([C@@H]2Sc3ccccc3N(CCN(C)C)C(=O)[C@@H]2OC(C)=O)cc1 [Diltiazem HCl] | 104 | 105 | 106 | 114 | 105 | 108 | 109 | 113 |
| CCOC(=O)[C@H](CCc1ccccc1)N[C@@H](C)C(=O)N1[C@H](C(=O)O)C[C@@H]2CCC[C@@H]21 [Ramipril] | 100 | 115 | 113 | 123 | 112 | 105 | 117 | 116 |
| COc1cc2nc(N3CCN(C(=O)c4ccco4)CC3)nc(N)c2cc1OC [Prazosin HCl] | 102 | 101 | 109 | 109 | 101 | 100 | 106 | 109 |
| CC(=O)OCC(=O)[C@H]1CC[C@H]2[C@@H]3CCC4=CC(=O)CC[C@]4(C)[C@H]3CC[C@]12C [Deoxycorticosterone acetate] | 103 | 99.4 | 101 | 108 | 95.4 | 103 | 102 | 107 |
| CCCCC1=NC2(CCCC2)C(=O)N1Cc1ccc(-c2ccccc2-c2nnn[nH]2)cc1 [Irbesartan] | 103 | 102 | 107 | 108 | 107 | 105 | 102 | 107 |
